# Assay results reported in PubChem BioAssay (NCI).
# About 83,000 compounds went through this panel and 20% of them were active in at least one assay; those are over-represented in the sample as a whole.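 Single-dose data. Exposure time 48 hours. Values below 10 considered active.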 Calls of active or inactive are those of the source.
# Test system: NCI-H23 lung
# Experiment: NCI-60 one-dose screen, 48 h (100 = growth as untreated, 0 = no growth, -100 = all killed)
# Conditions: 10 µM unless noted
row,Structure (SMILES),growth
1,C[C@]12CC[C@@H]3c4cc(O)c(O)cc4CC[C@H]3[C@@H]1CC[C@@H]2O,64.5% (inactive)
2,CCCOC(=O)C1(O)CCCC1,106% (inactive)
3,COC1=CC(c2ccc[nH]2)=N/C1=C\c1[nH]c(C)c(C(=O)CCCCC(=O)NCc2ccccc2)c1C,31.6% (inactive)
4,O=C(NNC(=S)Nc1ccccc1)c1ccccn1,73.1% (inactive)
5,COc1cc(NC(=O)CCl)ccc(=O)c1,53.7% (inactive)
6,COc1ccc(S(=O)(=O)N2CCN(c3cc4c(cc3F)c(=O)c(C(=O)O)cn4C3CC3)CC2)c(OC)c1,97% (inactive)
7,COc1ccc(Cn2cc(COc3cc(/C=C/C(=O)c4cc(OC)c(OC)c(OC)c4)ccc3OC)nn2)cc1,107% (inactive)
8,COc1cc(C(=O)OCCCCCCCCCCC[P+](c2ccccc2)(c2ccccc2)c2ccccc2)ccc1O,-18.2% (active)
9,CC(C(=O)n1cc(-c2ccccc2)c(-c2ccccc2)c1)c1ccccc1 (stereo not given),101% (inactive)
10,C=CCOc1cccc(/C=C/C(=O)c2sc(Nc3cccnc3)nc2C)c1,94.1% (inactive)
11,O=C(CCCn1c(=O)c2sc3ccccc3c2n2nnc(-c3ccccc3)c12)NCCc1cnc[nH]1,-20.4% (active)
12,CCC1CCc2nc3sc(C(=O)Nc4cccc(C)c4)c(N)c3cc2C1 (stereo not given),101% (inactive)
13,Cc1cccc(NC(=O)c2sc3nc4c(cc3c2N)CCCC4)c1,65% (inactive)
14,COc1ccc(-c2cn[nH]c2-c2cc(OC)c3c(c2)OCCO3)cc1,25.6% (inactive)
15,CC(C)C[C@H](NC(=O)Cn1ccc(NCc2ccccc2)cc1=O)B(O)O,31.7% (inactive)
